The supplement of paper PMC12067093, “Discovery and optimisation of a covalent ligand for TRIM25 and its application to targeted protein ubiquitination” (Chemical Science, 2025)
The full data set covers some 21,000 targets. This sample favours those with the largest changes.

compound: CC1Cc2ccccc2N1C(=O)C1CCCN(C1)C(=O)CCl (mixture of isomers) [TRIM25 ligand 11 (diastereomer mixture)]; assay: probe-labelled cysteine peptide fold change vs DMSO (competition) (log2 fold change); higher = less target engagement (more negative = stronger competition); conditions: 10 µM; THP-1; incubation time: 4 h
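Also: competitive chemoproteomic profiling in live THP-1 cells with an iodoacetamide desthiobiotin (IA-DTB) probe, comparing probe-labelled peptide intensities in compound-treated cells against DMSO-treated controls.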

Chain of UniProt P26440 (P26440 whole entry, looked up): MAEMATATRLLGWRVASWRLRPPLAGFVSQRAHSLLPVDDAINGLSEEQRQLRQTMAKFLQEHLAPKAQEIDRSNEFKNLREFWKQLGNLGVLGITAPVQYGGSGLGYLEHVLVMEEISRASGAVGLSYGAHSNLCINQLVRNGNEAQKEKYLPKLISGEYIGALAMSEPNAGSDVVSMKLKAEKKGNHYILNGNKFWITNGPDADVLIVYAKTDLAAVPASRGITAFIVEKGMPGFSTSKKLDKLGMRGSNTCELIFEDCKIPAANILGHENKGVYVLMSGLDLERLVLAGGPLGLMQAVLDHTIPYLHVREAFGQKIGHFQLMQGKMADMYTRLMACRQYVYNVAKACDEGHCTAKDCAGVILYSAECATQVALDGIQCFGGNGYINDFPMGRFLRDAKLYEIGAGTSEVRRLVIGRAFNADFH
Chain of UniProt Q9Y496 (Q9Y496 whole entry): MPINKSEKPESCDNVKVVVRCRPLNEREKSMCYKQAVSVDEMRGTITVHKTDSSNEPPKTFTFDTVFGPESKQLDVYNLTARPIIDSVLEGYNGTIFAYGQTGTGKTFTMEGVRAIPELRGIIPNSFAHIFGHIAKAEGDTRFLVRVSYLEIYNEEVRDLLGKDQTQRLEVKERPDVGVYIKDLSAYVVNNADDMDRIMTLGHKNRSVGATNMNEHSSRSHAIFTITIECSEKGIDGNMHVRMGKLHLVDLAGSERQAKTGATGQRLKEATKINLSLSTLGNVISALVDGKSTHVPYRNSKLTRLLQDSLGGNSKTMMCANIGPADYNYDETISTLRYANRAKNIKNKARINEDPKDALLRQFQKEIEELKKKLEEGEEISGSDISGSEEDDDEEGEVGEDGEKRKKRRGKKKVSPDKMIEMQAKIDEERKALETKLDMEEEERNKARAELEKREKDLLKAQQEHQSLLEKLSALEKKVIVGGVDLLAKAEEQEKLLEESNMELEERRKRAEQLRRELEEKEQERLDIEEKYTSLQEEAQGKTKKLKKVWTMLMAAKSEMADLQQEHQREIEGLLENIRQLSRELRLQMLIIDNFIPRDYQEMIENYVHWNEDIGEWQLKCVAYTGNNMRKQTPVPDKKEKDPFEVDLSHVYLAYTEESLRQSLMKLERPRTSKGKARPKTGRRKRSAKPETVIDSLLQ
Chain of UniProt P52294 (P52294 whole entry, looked up): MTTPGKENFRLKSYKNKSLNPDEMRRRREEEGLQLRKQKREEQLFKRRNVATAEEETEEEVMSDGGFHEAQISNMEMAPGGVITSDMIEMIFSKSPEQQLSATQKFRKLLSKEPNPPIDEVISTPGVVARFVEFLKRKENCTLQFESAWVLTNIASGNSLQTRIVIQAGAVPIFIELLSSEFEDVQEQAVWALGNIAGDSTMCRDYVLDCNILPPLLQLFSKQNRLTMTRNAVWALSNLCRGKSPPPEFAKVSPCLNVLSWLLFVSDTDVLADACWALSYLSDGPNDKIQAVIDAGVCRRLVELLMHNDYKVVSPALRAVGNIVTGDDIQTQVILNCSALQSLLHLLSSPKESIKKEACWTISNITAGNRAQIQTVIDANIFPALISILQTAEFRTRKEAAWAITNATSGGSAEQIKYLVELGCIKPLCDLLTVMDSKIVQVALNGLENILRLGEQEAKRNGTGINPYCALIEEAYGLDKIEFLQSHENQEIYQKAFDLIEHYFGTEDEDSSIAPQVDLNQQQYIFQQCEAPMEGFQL
Chain of UniProt P49916 (P49916 whole entry, looked up): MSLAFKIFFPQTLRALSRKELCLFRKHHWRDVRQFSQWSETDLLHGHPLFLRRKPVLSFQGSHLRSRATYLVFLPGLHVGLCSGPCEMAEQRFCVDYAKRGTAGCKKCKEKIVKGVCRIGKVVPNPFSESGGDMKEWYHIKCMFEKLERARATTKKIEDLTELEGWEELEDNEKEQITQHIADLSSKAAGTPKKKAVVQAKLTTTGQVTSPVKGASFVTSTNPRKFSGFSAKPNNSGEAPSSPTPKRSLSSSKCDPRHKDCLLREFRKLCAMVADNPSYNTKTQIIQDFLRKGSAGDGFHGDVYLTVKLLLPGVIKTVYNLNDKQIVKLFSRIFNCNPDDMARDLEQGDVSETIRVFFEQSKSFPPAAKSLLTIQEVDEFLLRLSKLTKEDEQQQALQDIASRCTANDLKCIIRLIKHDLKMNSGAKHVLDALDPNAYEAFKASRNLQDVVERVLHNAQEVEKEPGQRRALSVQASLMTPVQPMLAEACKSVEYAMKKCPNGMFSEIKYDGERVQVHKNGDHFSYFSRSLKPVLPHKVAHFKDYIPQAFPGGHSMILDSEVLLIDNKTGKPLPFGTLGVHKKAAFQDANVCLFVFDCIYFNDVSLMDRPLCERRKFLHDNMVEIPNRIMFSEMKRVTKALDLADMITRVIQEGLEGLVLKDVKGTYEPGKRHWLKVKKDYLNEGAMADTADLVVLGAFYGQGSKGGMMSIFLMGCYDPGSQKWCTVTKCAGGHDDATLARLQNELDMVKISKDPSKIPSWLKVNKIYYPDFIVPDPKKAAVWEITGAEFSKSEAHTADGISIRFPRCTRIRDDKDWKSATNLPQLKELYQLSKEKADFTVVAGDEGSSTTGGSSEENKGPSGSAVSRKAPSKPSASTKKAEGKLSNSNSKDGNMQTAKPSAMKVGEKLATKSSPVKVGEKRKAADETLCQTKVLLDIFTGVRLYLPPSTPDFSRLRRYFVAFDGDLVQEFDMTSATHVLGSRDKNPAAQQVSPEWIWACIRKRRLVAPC
Chain of UniProt P48059 (P48059 whole entry, looked up): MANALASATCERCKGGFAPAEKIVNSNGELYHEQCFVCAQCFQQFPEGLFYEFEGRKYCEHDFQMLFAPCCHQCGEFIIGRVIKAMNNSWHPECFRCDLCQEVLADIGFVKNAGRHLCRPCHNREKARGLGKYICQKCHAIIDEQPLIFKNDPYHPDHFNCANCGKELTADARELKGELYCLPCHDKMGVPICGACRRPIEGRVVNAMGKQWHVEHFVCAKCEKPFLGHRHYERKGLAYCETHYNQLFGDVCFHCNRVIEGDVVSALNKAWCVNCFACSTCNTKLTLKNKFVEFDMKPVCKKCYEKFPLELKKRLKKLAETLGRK
Chain of UniProt O60711 (O60711 whole entry, looked up): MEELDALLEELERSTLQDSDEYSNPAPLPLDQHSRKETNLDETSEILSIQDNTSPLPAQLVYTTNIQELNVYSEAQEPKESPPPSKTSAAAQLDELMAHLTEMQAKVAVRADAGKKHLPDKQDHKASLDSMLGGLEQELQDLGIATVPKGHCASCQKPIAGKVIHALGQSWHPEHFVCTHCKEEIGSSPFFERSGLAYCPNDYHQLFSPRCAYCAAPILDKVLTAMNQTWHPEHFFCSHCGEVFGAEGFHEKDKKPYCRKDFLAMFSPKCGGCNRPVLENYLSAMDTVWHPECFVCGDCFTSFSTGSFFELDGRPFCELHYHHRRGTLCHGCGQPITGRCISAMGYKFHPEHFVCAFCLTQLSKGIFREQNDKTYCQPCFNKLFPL
Chain of UniProt Q8TDW0 (Q8TDW0 whole entry, looked up): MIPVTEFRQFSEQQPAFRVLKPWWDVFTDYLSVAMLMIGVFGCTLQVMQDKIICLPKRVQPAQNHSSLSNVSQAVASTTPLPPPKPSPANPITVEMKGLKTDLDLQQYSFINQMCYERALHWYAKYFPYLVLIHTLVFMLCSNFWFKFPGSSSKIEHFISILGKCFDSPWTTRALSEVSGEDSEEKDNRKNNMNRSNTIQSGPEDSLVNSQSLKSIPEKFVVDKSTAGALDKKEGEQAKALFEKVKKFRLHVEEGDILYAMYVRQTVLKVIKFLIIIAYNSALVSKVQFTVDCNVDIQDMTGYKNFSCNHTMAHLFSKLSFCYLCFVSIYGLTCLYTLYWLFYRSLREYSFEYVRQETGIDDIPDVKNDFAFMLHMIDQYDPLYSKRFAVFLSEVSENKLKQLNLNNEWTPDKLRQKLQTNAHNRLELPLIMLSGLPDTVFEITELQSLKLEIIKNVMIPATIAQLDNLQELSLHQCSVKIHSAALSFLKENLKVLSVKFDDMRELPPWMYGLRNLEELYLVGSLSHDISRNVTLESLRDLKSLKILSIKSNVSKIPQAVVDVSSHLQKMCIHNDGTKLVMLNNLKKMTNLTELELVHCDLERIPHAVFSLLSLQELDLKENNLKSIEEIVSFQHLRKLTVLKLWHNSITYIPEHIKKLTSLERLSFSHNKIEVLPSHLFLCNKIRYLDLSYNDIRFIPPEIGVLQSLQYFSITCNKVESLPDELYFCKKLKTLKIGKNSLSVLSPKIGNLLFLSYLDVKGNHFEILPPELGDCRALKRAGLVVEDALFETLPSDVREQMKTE
Chain of UniProt Q14807 (Q14807 whole entry, looked up): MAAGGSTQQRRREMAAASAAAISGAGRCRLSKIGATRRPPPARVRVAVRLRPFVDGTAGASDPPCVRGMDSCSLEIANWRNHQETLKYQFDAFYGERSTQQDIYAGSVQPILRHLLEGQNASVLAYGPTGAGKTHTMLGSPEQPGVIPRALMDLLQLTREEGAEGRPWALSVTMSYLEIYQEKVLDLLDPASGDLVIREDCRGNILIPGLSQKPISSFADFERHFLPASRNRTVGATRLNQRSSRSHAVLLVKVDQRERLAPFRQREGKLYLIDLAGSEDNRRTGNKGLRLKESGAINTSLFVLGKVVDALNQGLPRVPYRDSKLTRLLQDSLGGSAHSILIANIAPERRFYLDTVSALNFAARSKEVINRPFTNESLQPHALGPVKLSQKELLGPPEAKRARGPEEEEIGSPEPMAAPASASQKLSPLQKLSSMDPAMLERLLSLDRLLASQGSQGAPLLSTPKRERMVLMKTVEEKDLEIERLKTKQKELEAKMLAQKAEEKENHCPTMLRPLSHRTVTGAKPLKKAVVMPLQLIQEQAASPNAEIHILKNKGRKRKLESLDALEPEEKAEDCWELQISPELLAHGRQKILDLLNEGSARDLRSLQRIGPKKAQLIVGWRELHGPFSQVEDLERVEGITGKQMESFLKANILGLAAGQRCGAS

Target	probe-labelled cysteine peptide fold change
LIMS1_P48059_193+196_MGVPICGACR (UniProt P48059)	-0.089
LPXN_O60711_155_GHCASCQK (UniProt O60711)	0.00581
KPNA1_P52294_424_YLVELGCIK (UniProt P52294)	0.213
KIF3A_Q9Y496_230_SHAIFTITIECSEK (UniProt Q9Y496)	0.112
LGALS1_P09382_17_ACGLVASNLNLKPGECLR (UniProt P09382)	-0.0469
IVD_P26440_136_ASGAVGLSYGAHSNLCINQLVR (UniProt P26440)	0.0597
LIMS3_P0CW19-2_121+132_KYCEHDFQMLFAPCCHQCGEFIIGR<|>LIMS1_P48059_59+70_KYCEHDFQMLFAPCCHQCGEFIIGR (UniProt P48059+P0CW19)	-0.18
LGALS1_P09382_3_ACGLVASNLNLKPGECLR (UniProt P09382)	-0.0986
IGF2R_P11717_1783_TSECDFVFEWETPVVCPDEVR (UniProt P11717)	-0.144
LIG3_P49916_499_KCPNGMFSEIKYDGER (UniProt P49916)	0.24

same assay, conditions: 50 µM; THP-1; incubation time: 4 h

Target	probe-labelled cysteine peptide fold change
KDM3A_Q9Y4C1_814_PACPASTSPLNWLADLTSGNVNK (UniProt Q9Y4C1)	-0.377
LRRC8C_Q8TDW0_599_MTNLTELELVHCDLER (UniProt Q8TDW0)	0.0824
KIF22_Q14807_201_VLDLLDPASGDLVIREDCR (UniProt Q14807)	-0.158
INTS6L_Q5JSJ4_745_NCSLSVDDQK (UniProt Q5JSJ4)	-0.0158
KLHL26_Q53HC5_383_SGEGAVDACYR (UniProt Q53HC5)	0.211
IKBKB_O14920_524_EMEQAVELCGR (UniProt O14920)	0.0969
ITGB2_P05107_386_VTYDSFCSNGVTHR (UniProt P05107)	-0.0395
ITGB2_P05107_481_NCECQTQGR (UniProt P05107)	-0.216
IRF3_Q14653_267_HVLSCLGGGLALWR (UniProt Q14653)	0.346
IARS2_Q9NSE4_819_SCQTALVEILDVIVR (UniProt Q9NSE4)	-0.107
KNTC1_P50748_911_IIDLIDREQGEDCLLLLK (UniProt P50748)	0.137
IGF2R_P11717_149_TLGTPEFVTATECVHYFEWR (UniProt P11717)	-0.305
INPP5F_Q9Y2H2_725_DTLQCIAEMLQITK (UniProt Q9Y2H2)	0.242
LANCL2_Q9NS86_367_GYGICHGTAGNGYSFLSLYR (UniProt Q9NS86)	-0.0445
ITSN2_Q9NZM3_1429_ENSDRLEWIQAHVQCEGLAEQLIFNSLTNCLGPR (UniProt Q9NZM3)	-0.633
KIAA1958_Q8N8K9_246_PKPQTHAGPSCVGSAK (UniProt Q8N8K9)	-0.293
LIMS1_P48059_193+196_MGVPICGACR (UniProt P48059)	-0.114
LPXN_O60711_155_GHCASCQK (UniProt O60711)	0.145
KPNA1_P52294_424_YLVELGCIK (UniProt P52294)	0.184
KIF3A_Q9Y496_230_SHAIFTITIECSEK (UniProt Q9Y496)	-0.0259
LGALS1_P09382_17_ACGLVASNLNLKPGECLR (UniProt P09382)	-0.0291
IVD_P26440_136_ASGAVGLSYGAHSNLCINQLVR (UniProt P26440)	-0.151
LIMS3_P0CW19-2_121+132_KYCEHDFQMLFAPCCHQCGEFIIGR<|>LIMS1_P48059_59+70_KYCEHDFQMLFAPCCHQCGEFIIGR (UniProt P48059+P0CW19)	-0.291
LGALS1_P09382_3_ACGLVASNLNLKPGECLR (UniProt P09382)	-0.246
IGF2R_P11717_1783_TSECDFVFEWETPVVCPDEVR (UniProt P11717)	-0.672
LIG3_P49916_499_KCPNGMFSEIKYDGER (UniProt P49916)	0.59
